LASV entry inh = blocks Lassa virus binding to or entry into cells | AID 540256 | 1.2% of 300,000 active | Lassa virus pseudotype entry inhibition, cell reporter | Potency, µM (doses to about 37.9 µM), for the others: at the highest dose activity change, negative = inhibition, usual class: inhibitors; calls by dose curve; tested in HEK293 cells; also: potency is read from the fitted curve at half-maximal effect; nearly all actives have a fitted effect of over 50% in size
FMDV inh = foot and mouth disease virus antiviral activity. 1.2% of 410,000 active. FMDV antiviral cell-based qHTS. AID 1159524. Potency, µM (series often up to 57.9 µM), inactives show at the top dose activity change, negative = inhibition, most hits filed as inhibitors; calls by dose curve; tested in HEK293T cells; also: read-out not given here; potency is read from the fitted curve at half-maximal effect; nearly all actives have a fitted effect of over 45% in size
Marburg entry inh = inhibitors of Marburg virus binding or cell entry; Marburg virus pseudotyped entry inhibition, cell reporter; Potency, µM (highest dose often 37.8 µM), inactives show at the top dose activity change, negative = inhibition, usual class: inhibitors; 1.8% of 300,000 active; AID 540276; calls by dose curve; tested in HEK293 cells; also: potency is read from the fitted curve at half-maximal effect
HCMV antiviral = inhibitors of human cytomegalovirus; HFF cells, HCMV-luciferase reporter, 72 h; active compounds read low; activity change, negative = inhibition, % at 57.5 µM; 4.5% of 410,000 active; AID 1259415; in the data active = activity change below about -60%; inconclusive = no clear call, values can overlap the other calls; inactive = above about -39%
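Compounds were evaluated in HFFs infected with an HCMV luciferase reporter virus (MOI 1 PFU/cell). Luciferase in lysates collected 72 h post infection served as the replication measure.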
FBPA Giardia inh = Giardia lamblia aldolase inhibition; Potency, µM (doses to about 59.6 µM), for the others: at the highest dose activity, negative = inhibition, actives largely listed as inhibitors; A8B2U2; purified Giardia FBPA; AID 2451; 0.71% of 290,000 active; also: potency is read from the fitted curve at half-maximal effect; nearly all actives have a fitted effect of over 55% in size
Target sequence (A8B2U2 whole entry, looked up): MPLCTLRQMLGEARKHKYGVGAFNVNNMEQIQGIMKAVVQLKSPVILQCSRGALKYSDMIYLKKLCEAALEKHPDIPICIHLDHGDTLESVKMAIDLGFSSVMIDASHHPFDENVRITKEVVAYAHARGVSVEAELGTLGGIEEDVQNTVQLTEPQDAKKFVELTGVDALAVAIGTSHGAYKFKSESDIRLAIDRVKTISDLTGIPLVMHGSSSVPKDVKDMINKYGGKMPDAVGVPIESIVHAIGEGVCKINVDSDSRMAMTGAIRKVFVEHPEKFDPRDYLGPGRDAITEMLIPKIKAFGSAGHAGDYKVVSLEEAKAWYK
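40 nM FBPA preincubated 10 min at RT with compound (up to 57.5 uM final), then substrate plus GAPDH/TPI/NAD/arsenate coupling and diaphorase/resazurin added. Fluorescence read after 20 min at RT, 525/598 nm.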
HCV inhibitor = HCV inhibition. Huh7.5.1 HCVcc-Cre infection, luciferase reporter, 44 h. Potency, µM (series often up to 41.8 µM), inactives show at the top dose activity change, negative = inhibition, hits mostly inhibitors. 3.4% of 340,000 active. AID 651820; also: potency is read from the fitted curve at half-maximal effect
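HCVcc-Cre virus at an moi near 0.5 was added right after compound to cells cultured 4 h from seeding (1,000 cells/well). Luciferase activity was determined 44 h later, 15 min after substrate addition at RT.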
An asterisk follows results filed as active; [ ] = dose if it differs, or a comment. Only some compounds are listed: those with a hit (about 8.3% of all), similar ones and a draw of the others. Unless noted, calls follow the shape of the dose curve; as a rule, active = well fitted curve in the direction sought with a large enough effect; inconclusive = small, poorly fitted or top-dose-only effect, or another doubt; inactive = no such curve, though single readings can be large; an effect the other way counts as inactive or inconclusive. % is scaled to controls: 0 for no effect and ±100 for the full control effect.

Cc1cc(-c2ccc(C)c(S(=O)(=O)NCC3CCN(Cc4ccc(F)cc4)CC3)c2)on1 was read as LASV entry inh inconclusive, FMDV inh -10%, Marburg entry inh inconclusive, HCMV antiviral inconclusive, FBPA Giardia inh 8% and HCV inhibitor 8.9µM*.
CC(C)(C=O)C1=CC(=O)c2ccccc2C1=O was read as LASV entry inh inconclusive, FMDV inh 35µM*, Marburg entry inh inconclusive, HCMV antiviral 0, FBPA Giardia inh inconclusive and HCV inhibitor 7.1µM*.
O=c1c2c3c(sc2nnn1Cc1ccc(Br)cc1)CCCC3 was read as LASV entry inh -2%[46.1 µM], FMDV inh -16%, Marburg entry inh -10%[46.1 µM] and HCMV antiviral 6.
COc1ccccc1OCC(=O)N/N=C/c1cccc2cccnc12 was read as LASV entry inh -18%, FMDV inh -10%, Marburg entry inh -28%, HCMV antiviral -4 and HCV inhibitor 10%.
CC(=O)N(/N=C/c1ccc([N+](=O)[O-])o1)c1nc2ccccc2c(=O)n1-c1ccccc1 was read as FMDV inh -2%, HCMV antiviral -64*, FBPA Giardia inh -13% and HCV inhibitor -24%.
Screening COc1ccc(CC(=O)Nc2cccc(SC)c2)cc1 returned LASV entry inh -8%, FMDV inh 10%, Marburg entry inh -1%, HCMV antiviral -12, FBPA Giardia inh -6% and HCV inhibitor 15%.
CCOc1cc(/C=C/c2ccc3cccc([N+](=O)[O-])c3n2)ccc1OCC(=O)N(C)C was read as FMDV inh inconclusive, Marburg entry inh inconclusive, HCMV antiviral -109*, FBPA Giardia inh -28% and HCV inhibitor inconclusive.
`COc1ccc(C2NN=C(c3c[nH]c4ccccc34)C2O)cc1` (centres undefined) gave FMDV inh 28%, HCMV antiviral 115, FBPA Giardia inh 2% and HCV inhibitor 11µM*.
Screening O=C1c2ccccc2-c2onc3c(NCCO)cc(NC4CCCCC4)c1c23 returned LASV entry inh -20%[46.1 µM], FMDV inh inconclusive, Marburg entry inh -43%[46.1 µM] and HCMV antiviral -36.
CN(CCCNC(=O)c1ccc(/C=N/O)nc1)CCCN(C)Cc1ccccc1 was read as LASV entry inh -16%, FMDV inh 0%, Marburg entry inh inconclusive, HCMV antiviral 34 and HCV inhibitor 5%.
CC(NC(=O)Cn1c(=O)oc2cc(S(=O)(=O)NCc3ccccc3)ccc21)c1ccccc1 (centres undefined) was read as FMDV inh 24%, Marburg entry inh -6%[46.1 µM] and HCMV antiviral -8.
Screening O=C(Nc1cc(-c2ccc(F)c(F)c2)no1)c1ccccc1F returned LASV entry inh 17%[46.1 µM], FMDV inh 29%, Marburg entry inh inconclusive and HCMV antiviral 15.
`CC(C)(C)OC(=O)NCCCCCc1cn([C@@H](CO)C(=O)NCCCCCCCCCCC(=O)N2CCN(C(=O)OC(C)(C)C)CC2)nn1` gave FMDV inh 7.1µM*, HCMV antiviral -95* and HCV inhibitor inconclusive.
For Cc1ccnc(NC(=O)C2CCN(S(=O)(=O)c3ccc4c(c3)CC(C)N4C(=O)C3CCC3)CC2)c1 (centres undefined) the results were LASV entry inh inconclusive, FMDV inh inconclusive, Marburg entry inh inconclusive, HCMV antiviral inconclusive, FBPA Giardia inh 9% and HCV inhibitor inconclusive.
For COc1ccccc1CNC(=O)c1ccc2c(=O)n(CC3CCCO3)c(=S)[nH]c2c1 (centres undefined) the results were LASV entry inh 4%, FMDV inh -29%, Marburg entry inh -18%[46.1 µM], HCMV antiviral inconclusive, FBPA Giardia inh 5% and HCV inhibitor inconclusive.
`Cn1nnnc1SCCCNCc1cccc(OCc2ccccc2Cl)c1` gave LASV entry inh inconclusive, FMDV inh -13%, Marburg entry inh inconclusive and HCMV antiviral -28.
Screening COc1ccc2cc(S(=O)(=O)N3CCCCC3)ccc2c1S(=O)(=O)N1CCCCC1 returned LASV entry inh -21%, FMDV inh inconclusive, Marburg entry inh inconclusive, HCMV antiviral -72*, FBPA Giardia inh -8% and HCV inhibitor inconclusive.
N#CCCn1cc(/C=N/NC(N)=S)c(-c2ccccc2)n1 was read as LASV entry inh 9%[46.1 µM], FMDV inh 2%, Marburg entry inh inconclusive, HCMV antiviral -3, FBPA Giardia inh inconclusive and HCV inhibitor 9%.
Cc1cc(Nc2cccc([N+](=O)[O-])c2)n2c(nc3ccccc32)c1C#N was read as LASV entry inh 6.3µM*, FMDV inh inconclusive, Marburg entry inh 3.2µM*, HCMV antiviral -100*, FBPA Giardia inh inconclusive and HCV inhibitor 6.3µM*.
`COc1cccc(CNC(=O)c2c(OC)cc(=O)n3c2CCN(C(=O)c2ccc(C)nc2)CC3)c1` gave FMDV inh -12%.
Screening CCc1cc2c3c(c1)C1(C(=O)N3C(C)(C)C=C2C)C(C#N)=C(N)Oc2[nH]c(=O)[nH]c(=O)c21 (centres undefined) returned LASV entry inh inconclusive, FMDV inh -30%, Marburg entry inh inconclusive, HCMV antiviral -75*, FBPA Giardia inh -6% and HCV inhibitor inconclusive.
Cc1sc2nc(CN(Cc3cccs3)C(=O)NC3CCCCC3)[nH]c(=O)c2c1C was read as LASV entry inh inconclusive, FMDV inh -26%, Marburg entry inh inconclusive, HCMV antiviral -25, FBPA Giardia inh 0% and HCV inhibitor 11µM*.
